This is an account of results in PubChem BioAssay (EPA / NIEHS).

As a reminder, the AC50 is the concentration at which the activity in the assay is half-maximal.

Where “and” joins values, the source holds several entries; their conditions need not be identical. Identical values can stand only once. A structure can be active in one record and inactive in another. Calls of active or inactive are those of the source. How the source made its calls: active means hit-call score of the fitted dose curve at least 0.9, where 1 is the maximum; inactive means score below 0.9.

This assay is described as follows: BSK_BT_Bcell_Proliferation: Viability Assessment in the BioMAP Diversity Plus: BT Assay for B cell Proliferation (AID 2284227). Particulars: primary human B cells with PBMC. The method, then: BSK_BT is a cell-based, multiplexed-readout assay that uses B cell and peripheral blood mononuclear cells, a human vascular primary cell co-culture, with measurements taken at 24 hours after chemical dosing in a microplate: 96-well plate.BSK_BT_Bcell_Proliferation is an assay component measured in the BSK_BT assay. It measures protein content, a form of viability reporter, as detected with absorbance signals by Sulforhodamine staining technology.Data from the assay component BSK_BT_Bcell_Proliferation was analyzed at the endpoint, BSK_BT_Bcell_Proliferation, in the positive analysis fitting direction relative to DMSO as the negative control and baseline of activity. Using a type of viability reporter, gain or loss-of-signal activity can be used to understand cellular changes in viability. To generalize the intended target to other relatable targets, this assay endpoint is annotated to the 'cell cycle' intended target family, where the subfamily is 'proliferation'.
The levels of cell surface (or secreted, indicated by the prefix "s") biomarker endpoints were measured by ELISA. Overt cytotoxicity to cells in confluent adherent cultures (all systems other than the BT system) was assessed by measuring total protein levels using sulforhodamine B (SRB) staining in parallel cultures at the time of biomarker measurements, indicated as SRB endpoints. For proliferation assays for adherent cell types, individual cell types are cultured at sub-confluence and relative cell numbers quantified by SRB staining at time points optimized for each system (48 h: 3C and CASM3C systems; 72 h: BT and HDF3CGF systems; 96 h: SAg system). SRB was performed by staining cells with 0.1% SRB after fixation with 10% TCA and reading wells at 560 nm.Viability and proliferation of PBMC (T cells) was quantified by Alamar Blue reduction for the SAg and BT systems. For PBMC viability (referred to as PBMC Cytotoxicity within the assay endpoint names), cells were plated (75,000/well in a 96-well plate) and then chemical samples added for 1 h before addition of activators, SEB and TSST-1 (20 ng/mL final concentration each). Cells were incubated for 90 h. Then, Alamar Blue (20 uL/well) (Invitrogen, Cat DAL1100) was added for 6 h, and the plates were read with a fluorescence microplate reader at 546/580 nm (excitation/emission). For PBMC proliferation, cells were plated and activated as above but incubated for only 16 h prior to addition of Alamar Blue. Plates were read after 6 h.
Consider `CCOC(=O)CN[C@@H](C(=O)N1CC[C@H]1C(=O)NCc1ccc(/C(N)=N/O)cc1)C1CCCCC1`, for which the outcome was inactive. On the same count and under the same terms, the same measure for `Oc1cc2ccccc2cc1O`: “inactive”. `CC(C)(C)c1ccc(O)c(O)c1`: the AC50 was 29.1 µM (active).

For the molecule `COCN(COC)c1nc(N(COC)COC)nc(N(COC)COC)n1`, the outcome was inactive. Still for that read-out and setting: in the case of `Clc1ccc(Nc2nnc(Cc3ccncc3)c3ccccc23)cc1` it was “inactive”.

`O=P(O)(O)CCC(F)(F)C(F)(F)C(F)(F)C(F)(F)C(F)(F)C(F)(F)C(F)(F)C(F)(F)F`: the AC50 is 30 µM (active) and 53.9 µM (active).

In the case of `CN(CCO)S(=O)(=O)C(F)(F)C(F)(F)C(F)(F)C(F)(F)C(F)(F)C(F)(F)C(F)(F)C(F)(F)F`, the result was inactive.

In the case of `CCCCCc1ccc(O)cc1`, the result was inactive. Same read-out and setting: the same measure for `COc1cc(OC)nc(NC(=O)NS(=O)(=O)Nc2ccccc2C(=O)N(C)C)n1`: “inactive”; for `Cc1ccc(N=Nc2c(O)ccc3ccccc23)c(C)c1`: “inactive”. For `CCCCC(CC)C(=O)OCCOCCOCCOCCOC(=O)C(CC)CCCC` (centres undefined), the AC50 is 28.4 µM (active). `O=C1c2ccc(O)c(O)c2C(=O)c2c(O)ccc(O)c21`: the result was inactive. On to `O=C(CC(=O)C(F)(F)C(F)(F)C(F)(F)F)c1cccs1`, for which the AC50 was 43 µM (active) and 40.8 µM (active).

For `O=S(=O)(O)C(F)(F)C(F)(F)C(F)(F)C(F)(F)C(F)(F)C(F)(F)C(F)(F)C(F)(F)C(F)(F)C(F)(F)F`, the outcome was inactive. On to `C=CC(C)(CCC=C(C)C)OC(C)=O` (centres undefined), for which the outcome was inactive. Take `CN(C)c1ccc(C(=C2C=CC(=[N+](C)C)C=C2)c2ccccc2)cc1`: the concentration at half-maximal activity (AC50) was 0.248 µM (active). On to `C=CC(=O)OCCC(F)(F)C(F)(F)C(F)(F)C(F)(F)C(F)(F)C(F)(F)C(F)(F)C(F)(F)F`, for which the outcome was inactive. Still for that read-out and setting: in the case of `O=P(O)(O)CCC(F)(F)C(F)(F)C(F)(F)C(F)(F)C(F)(F)C(F)(F)F` it was “inactive”.

As to `CCCCCCCCCCCCCCCCCC[N+](C)(C)Cc1ccccc1`, the AC50 was 1.88 µM (active). With `CC[N+](CC)(CC)Cc1ccccc1`, the result was inactive. On the same count and under the same terms, the same measure for `O=C(O)C(F)(F)OC(F)(F)C(F)(F)OC(F)(F)C(F)(F)OC(F)(F)C(F)(F)C(F)(F)C(F)(F)F`: “inactive”. `COC1=CC(=O)C[C@@H](C)[C@]12Oc1c(Cl)c(OC)cc(OC)c1C2=O`: the half-maximal activity concentration (AC50) is 37.3 µM (active).

In the case of `O=C(NO)c1ccccc1`, the result was inactive. The same measure, in the same setting: the same measure for `Cc1ccc(C(=O)c2ccccc2)cc1`: “inactive”. Turning to `OCC(F)(F)C(F)(F)C(F)(F)C(F)(F)C(F)(F)C(F)(F)C(F)(F)C(F)(F)C(F)(F)C(F)(F)C(F)(F)F`, the half-maximal activity concentration (AC50) was 174 nM (active) and 835 nM (active). In the case of `Cc1cccc2c1ccc1ccccc12`, the outcome was inactive.

Consider `O=C(O)CCC(F)(F)C(F)(F)C(F)(F)C(F)(F)C(F)(F)C(F)(F)F`, for which the outcome was inactive. Take `O=C(NCc1ncc(C(F)(F)F)cc1Cl)c1c(Cl)cccc1Cl`: the AC50 is 20 µM (active). As to `O=C1OC2(c3ccccc31)c1cc(I)c(O)c(I)c1Oc1c2cc(I)c(O)c1I`, the result was inactive. Same read-out and setting: in the case of `C=CC(=C)CC/C=C(\C)CCC=C(C)C` it was “inactive”; in that of `CC1=NN(c2ccccc2)C(=O)C1`, “inactive”; in that of `C[C@]12CC[C@@H]3c4ccc(O)cc4CC[C@H]3[C@@H]1C[C@@H](O)[C@@H]2O`, “inactive”. As to `O=C(O)CCC(F)(F)C(F)(F)C(F)(F)C(F)(F)C(F)(F)F`, the outcome was inactive and the half-maximal activity concentration (AC50) is 6.31 µM (active). On to `C=COC(=O)C(C)(C)CCCCCC`, for which the outcome was inactive.

For `CN(Cc1cnc2nc(N)nc(N)c2n1)c1ccc(C(=O)N[C@@H](CCC(=O)O)C(=O)O)cc1`, the concentration at half-maximal activity (AC50) was 855 nM (active) and 43.4 nM (active). `COc1cccc(O)c1`: the outcome was inactive. In the case of `NC(=NCCCCCCN=C(N)/N=C(\N)Nc1ccc(Cl)cc1)/N=C(\N)Nc1ccc(Cl)cc1`, the AC50 was 9.19 µM (active). As for `OCCN1CN(CCO)CN(CCO)C1`, the half-maximal activity concentration (AC50) is 38.2 µM (active).
